# The list is not random: actives were taken first. Their share in the collection is about 11%.
# hNpr1 antagonist: antagonists of human natriuretic peptide receptor Npr1; P16066; 76,000 compounds, 1.6% hits; Potency, µM (highest dose often 46.3 µM), for the others: at the top dose activity change, negative = inhibition, usual class: inhibitors; HEK293 hNpr1 GloSensor cGMP, ANP-stimulated luminescence; AID 1347048; calls by dose curve; also: % is scaled to controls: 0 for no effect and ±100 for the full control effect; nearly all actives have a fitted effect of over 60% in size
#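 HEK293 cells stably expressing human Npr1 and cGMP GloSensor pGS-40F, loaded 2 h with 2% GloSensor reagent, given compound 30 min at room temperature. Luminescence read before and 20 min after 0.1 nM hNppA.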
# 3T3 cytotox: cytotoxic compounds in NIH 3T3 cells | NIH 3T3 viability, CellTiter-Glo ATP luminescence, 48-72 h | Potency, µM (titrated, usually from 96.7 µM), without a hit: top-dose activity change, negative = cytotoxicity, actives largely listed as inhibitors | 94,000 compounds, 4.3% hits | AID 1345082; also: % is scaled to controls: 0 for no effect and ±100 for the full control effect; nearly all actives have a fitted effect of over 55% in size
#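 ATP-dependent luminescence (CellTiter-Glo) served as the viability signal for NIH 3T3 cells treated with compound for 48 or 72 hr at 37 °C.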
# FLuc inh-1: blocks purified firefly luciferase enzyme activity; Potency, µM (titrated, usually from 115 µM), actives largely listed as inhibitors; 76,000 compounds, 2.5% hits; AID 1347043; purified P. pyralis luciferase, luminescence, biochemical; P08659; also: % is scaled to controls: 0 for no effect and ±100 for the full control effect; nearly all actives have a fitted effect of over 65% in size
# Target sequence (P08659 whole entry, looked up): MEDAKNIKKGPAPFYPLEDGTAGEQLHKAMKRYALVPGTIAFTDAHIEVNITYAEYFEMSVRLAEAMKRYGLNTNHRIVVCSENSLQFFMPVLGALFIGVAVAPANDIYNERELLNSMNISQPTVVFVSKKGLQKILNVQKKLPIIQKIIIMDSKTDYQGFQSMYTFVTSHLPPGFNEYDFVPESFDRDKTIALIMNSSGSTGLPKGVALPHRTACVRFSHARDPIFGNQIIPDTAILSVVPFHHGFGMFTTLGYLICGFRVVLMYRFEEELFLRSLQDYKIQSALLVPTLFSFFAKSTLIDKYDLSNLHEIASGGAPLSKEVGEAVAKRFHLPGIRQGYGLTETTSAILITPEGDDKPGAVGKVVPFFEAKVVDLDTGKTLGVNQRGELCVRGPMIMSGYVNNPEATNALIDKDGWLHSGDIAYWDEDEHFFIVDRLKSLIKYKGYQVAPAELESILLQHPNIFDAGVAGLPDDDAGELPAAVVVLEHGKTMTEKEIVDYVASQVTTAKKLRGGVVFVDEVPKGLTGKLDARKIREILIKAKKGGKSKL
#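 Cell-free enzyme assay, 10nM P. pyralis luciferase, luciferin and ATP each at 10uM. Inhibition profiled over a 6-point titration, read as luminescence.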
# HEK293 tox: kills HEK 293 cells; HEK 293 viability, ATP luminescence (CellTiter-Glo), 48-72 h; Potency, µM (doses to about 115 µM), inactives show at the top dose activity change, negative = cytotoxicity, actives largely listed as inhibitors; 94,000 compounds, 6.6% hits; also: % is scaled to controls: 0 for no effect and ±100 for the full control effect; nearly all actives have a fitted effect of over 60% in size
#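 HEK 293 cells at 250 cells/well were exposed to compounds by pintool transfer for 48 or 72 hr at 37 degree Celsius, 5% CO2. Viability was read as ATP-coupled luminescence with CellTiter-Glo after 10 min at room temperature.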
# FLuc SDR no ATP: firefly luciferase binding stabilization, ATP absent | Potency, µM (series often up to 32.7 µM), for the others: top-dose activation (signal gain), most hits filed as activators | Purified FLuc-C-HiBiT, Nano-Glo HiBiT luminescence, no ATP | AID 1963318 | 1,300 compounds, 7.8% hits | shares compounds with FLuc inh-1; also: nearly all actives have a fitted effect of over 55% in size
# FLuc SDR ATP: firefly luciferase binding stabilization, ATP added. shares compounds with FLuc inh-1. purified FLuc-C-HiBiT + ATP, HiBiT complementation luminescence. Potency, µM (doses to about 32.7 µM), for the others: at the top dose activation (gain of signal), usual class: activators. 1,300 compounds, 8.7% hits. AID 1963319;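 also: signal reports ligand binding via conformational change of the enzyme rather than luciferase catalysis; % of control where 0% means no effect; nearly all actives have a fitted effect of over 55% in size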
# FLuc inh-2: firefly luciferase enzyme inhibition. shares compounds with FLuc inh-1. Potency, µM (series often up to 32.7 µM), inactives show at the top dose activity change, negative = inhibition, usual class: inhibitors. purified FLuc-C-HiBiT enzyme, luciferin luminescence. AID 1963320. 1,300 compounds, 42% hits; also: % is scaled to controls: 0 for no effect and ±100 for the full control effect; nearly all actives have a fitted effect of over 70% in size
# Numbers without * were called inactive; i = inactive; ? = inconclusive; . = not tested or not shown; [ ] = another dose, or the depositor's remark. Unless noted, calls follow the shape of the dose curve; as a rule, active = well fitted curve in the direction sought with a large enough effect; inconclusive = small, poorly fitted or top-dose-only effect, or another doubt; inactive = no such curve, though single readings can be large; an effect the other way counts as inactive or inconclusive. Potency is read from the fitted curve at half-maximal effect.
SMILES,hNpr1 antagonist,3T3 cytotox,FLuc inh-1,HEK293 tox,FLuc SDR no ATP,FLuc SDR ATP,FLuc inh-2
CCCN(C)c1nccnc1OC1CCN(C(=O)c2c(F)cccc2F)C1 (stereo not given),-4.0%,?,?,?,.,.,.
COC(=O)C1CCN(c2csc3ccc(C)cc3c2=O)CC1,.,.,.,.,30.7%,?,7.85µM*
O=C(O)c1cccc(-c2noc(-c3cc([N+](=O)[O-])cc([N+](=O)[O-])c3)n2)c1,.,.,.,.,6.0%,?,3.13µM*
O=C(O)c1cccc(-c2noc(-c3ccc(C(F)(F)F)cc3)n2)c1,.,.,.,.,7µM*,0.0062µM*,0.0035µM*
CC1CCCN(c2ncnc3c2cnn3-c2ccc(F)cc2)C1 (stereo not given),.,.,.,.,2.21µM*,?,0.7µM*
O[C@@H]1C[C@@H](c2nc(-c3ccncc3)no2)N(Cc2ccc(F)cc2)C1,-2.8%[70.6 µM],-21.6%[174 µM],i,-5.5%[172 µM],.,.,.
O=C(NCc1ccc(-c2cnc3c(Oc4ccccc4)nccn23)cc1)c1cccc(O)c1,?,?,i,?,.,.,.
CC(C)Cc1cc(CNc2nccc(-c3cc(C(=O)O)ccn3)n2)no1,-0.2%,-1.1%,?,-2.9%,.,.,.
O=C1CC2(CCN(CC3CC3)CC2)Oc2cc(Cl)ccc21,?,-12.4%[138 µM],3.16µM*,?,13.9%[49.3 µM],18.9%[49.3 µM],?
CC(C)(Oc1nn(CC2CC2)c2ccc(CN3CCCC3)cc12)C(=O)NC1CCOCC1,.,.,.,.,12.4%[49.3 µM],10.4%[49.3 µM],-2.6%[49.3 µM]
C[S+](=O)([O-])N1CCC(c2nnc3n2C(C(=O)NCc2ccccc2F)CC3)CC1 (stereo not given),.,-7.8%,.,-0.4%,.,.,.
Cc1cccc(NC(=O)Nc2ccc(F)cc2)n1,.,.,.,.,18.4%,12.8%,?
O=C(O)c1cccc(-c2noc(-c3cccc(C(F)(F)F)c3)n2)c1,.,.,.,.,?,0.0394µM*,0.0157µM*
COCCNC(=O)Cc1ccc(N(Cc2ccc(F)cc2)C(=O)c2ccco2)cc1,-12.1%,-21.7%,i,-31.4%,.,.,.
COc1ccc(-c2nc(C(=O)N3CCOCC3)n3ccccc23)cc1,16.3%[70.6 µM],-21.4%[138 µM],i,?,.,.,.
Clc1ccc(-n2ncc3c(NC4CCCC4)ncnc32)cc1,.,.,.,.,?,?,1.24µM*
O=C(NCc1cccnc1)c1nc(-c2cccc(F)c2)c2cnccn12,-19.1%,-24.6%,i,?,.,.,.
C=CCNC(=O)c1cccc2c(C)nnn12,-15.2%[70.6 µM],-12.9%[174 µM],14.1µM*,-15.5%[230 µM],10.8%[65.7 µM],14.1%[65.7 µM],-13.2%[65.7 µM]
Cc1cc(S(=O)(=O)N2CCC(Oc3ccc(C(N)=O)cn3)CC2)ccc1Cl,?,?,i,?,.,.,.
O=C(C1CCCN([S+](=O)([O-])c2ccccc2)C1)N1CCC(N2Cc3ccccc3C2=O)CC1 (stereo not given),.,-28.9%,.,-26.1%,.,.,.
Cc1ccc(Cl)cc1-n1ncc2c(N3CCC(C)CC3)ncnc21,.,.,.,.,12.6%,8.0%,-8.0%
COc1ccc(NC(=O)Nc2ccc(C)n(CC(=O)N3CCCCCC3)c2=O)cc1,-0.7%,i,8.91µM*,-1.6%,?,?,9.89µM*
CC1CCN(C(=O)CN2C(=O)NC(c3ccccc3)C3=C2COC3=O)CC1 (stereo not given),5.6%,i,i,1.1%,.,.,.
O=C(Nc1ccc2c(c1)OCCO2)N1CCC2(CC1)CC(N1CCCC1)CCO2 (stereo not given),-8.2%,i,6.31µM*,12.0%,28.6%,?,?
COc1ccc(CN2CCOC[C@H](OCC(=O)N(C)C)C2)cc1,-0.2%[70.6 µM],i,i,i,18.0%[49.3 µM],9.6%[49.3 µM],-1.3%[49.3 µM]
Cc1cccc(-n2ncc3c(N4CCCC(C)C4)ncnc32)c1 (stereo not given),.,.,.,.,3.94µM*,?,0.7µM*
O=C(NC1CC1)c1nc(-c2cc(Cl)cc(Cl)c2)c2ccccn12,-4.2%[70.6 µM],-12.4%[138 µM],i,?,.,.,.
Cc1ccc(NC(=O)Nc2ccc(C)n(CC(=O)NC(C)c3cccnc3)c2=O)cc1 (stereo not given),-14.7%,-21.3%,1.12µM*,?,7µM*,?,1.57µM*

# Screens deposited in PubChem by National Center for Advancing Translational Sciences (NCATS).
